Drawing on ChEMBL document CHEMBL3988442, “University of Dundee, Small-Polar-MMV Screening Library” (2021), this text covers Percent Effect for ten compounds.

Values joined by “and” are separate entries in the source; they are usually repeats but may differ in a detail not shown here. Equal entries are not always repeated. For some of these results: Potency and affinity values are given separately.

Holding throughout (set-up): scale not given: direction of the effect not stated beside the values
The target of assay [1] is Protein translocase subunit SecA (Escherichia coli (strain K12)) (UniProt P10408). The assay can be described thus: Assay to Identify E. coli SecA ATPase Inhibitors. The assay is classed as functional. The settings on record: 30 µM.
Chain of Protein translocase subunit SecA (Escherichia coli (strain K12)) (P10408 whole entry): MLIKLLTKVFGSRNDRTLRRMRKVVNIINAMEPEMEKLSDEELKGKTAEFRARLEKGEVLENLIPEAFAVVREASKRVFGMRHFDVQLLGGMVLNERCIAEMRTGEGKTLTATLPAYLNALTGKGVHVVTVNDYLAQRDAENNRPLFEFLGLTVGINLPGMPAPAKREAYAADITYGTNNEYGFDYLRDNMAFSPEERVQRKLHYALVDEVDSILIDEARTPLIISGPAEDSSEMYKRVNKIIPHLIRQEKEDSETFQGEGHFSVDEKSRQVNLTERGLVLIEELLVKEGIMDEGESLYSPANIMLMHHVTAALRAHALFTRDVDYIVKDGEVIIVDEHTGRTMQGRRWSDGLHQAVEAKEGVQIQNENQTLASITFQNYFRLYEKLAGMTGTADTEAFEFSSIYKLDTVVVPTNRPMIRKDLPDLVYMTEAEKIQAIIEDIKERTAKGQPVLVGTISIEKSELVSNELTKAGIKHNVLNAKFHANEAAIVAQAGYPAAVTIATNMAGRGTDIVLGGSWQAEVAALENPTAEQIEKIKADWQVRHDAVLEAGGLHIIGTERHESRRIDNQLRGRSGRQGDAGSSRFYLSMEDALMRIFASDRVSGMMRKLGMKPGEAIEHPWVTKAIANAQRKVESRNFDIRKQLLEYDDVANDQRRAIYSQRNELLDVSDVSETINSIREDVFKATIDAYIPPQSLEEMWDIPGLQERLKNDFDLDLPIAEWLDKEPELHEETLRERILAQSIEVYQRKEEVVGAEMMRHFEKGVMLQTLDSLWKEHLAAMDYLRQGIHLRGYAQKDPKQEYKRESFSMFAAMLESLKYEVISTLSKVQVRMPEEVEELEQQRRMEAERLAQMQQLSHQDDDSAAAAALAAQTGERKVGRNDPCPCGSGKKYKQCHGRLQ
Assay [2] concerns the target T1, Ubiquitin-activating enzyme e1, putative (Leishmania donovani (strain BPK282A1)) (UniProt E9BSI1).
T1 sequence (whole entry): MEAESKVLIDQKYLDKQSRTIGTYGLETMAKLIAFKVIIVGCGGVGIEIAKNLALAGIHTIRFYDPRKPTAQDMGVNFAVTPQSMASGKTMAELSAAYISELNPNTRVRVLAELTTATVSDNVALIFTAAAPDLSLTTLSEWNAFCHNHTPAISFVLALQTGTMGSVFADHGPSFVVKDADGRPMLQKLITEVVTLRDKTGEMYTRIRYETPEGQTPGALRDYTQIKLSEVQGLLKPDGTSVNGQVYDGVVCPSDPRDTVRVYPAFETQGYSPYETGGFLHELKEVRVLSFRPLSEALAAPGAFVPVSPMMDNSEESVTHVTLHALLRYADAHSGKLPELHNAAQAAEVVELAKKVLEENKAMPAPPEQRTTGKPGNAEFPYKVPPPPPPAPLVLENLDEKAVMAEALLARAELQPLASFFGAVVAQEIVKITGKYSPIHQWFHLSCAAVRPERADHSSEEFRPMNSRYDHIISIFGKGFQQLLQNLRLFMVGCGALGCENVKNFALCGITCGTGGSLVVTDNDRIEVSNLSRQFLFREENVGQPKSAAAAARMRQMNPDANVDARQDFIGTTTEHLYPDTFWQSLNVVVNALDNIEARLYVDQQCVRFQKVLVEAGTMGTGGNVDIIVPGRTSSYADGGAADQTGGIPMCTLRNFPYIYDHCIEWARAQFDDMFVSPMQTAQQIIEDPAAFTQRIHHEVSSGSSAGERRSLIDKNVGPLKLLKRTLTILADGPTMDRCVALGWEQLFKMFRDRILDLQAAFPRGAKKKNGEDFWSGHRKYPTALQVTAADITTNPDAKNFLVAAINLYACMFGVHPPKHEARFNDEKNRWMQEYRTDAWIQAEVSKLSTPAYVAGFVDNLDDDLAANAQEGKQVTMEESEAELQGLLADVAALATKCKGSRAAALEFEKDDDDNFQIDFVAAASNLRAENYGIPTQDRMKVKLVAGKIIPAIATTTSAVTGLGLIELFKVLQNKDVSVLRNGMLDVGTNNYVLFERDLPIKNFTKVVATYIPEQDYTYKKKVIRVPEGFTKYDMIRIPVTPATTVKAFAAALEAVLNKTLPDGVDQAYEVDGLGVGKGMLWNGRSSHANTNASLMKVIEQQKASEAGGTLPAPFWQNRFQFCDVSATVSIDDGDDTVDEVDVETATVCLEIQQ
Briefly: Leishmania donovani Ubiquitin Activating Enzyme (LdE1). The assay is classed as functional. The note with it: 30 µM.

Assay [3] has as its target Sialic acid-binding Ig-like lectin 9 (Homo sapiens) (UniProt Q9Y336). The assay can be described thus: Hs-Siglec9 ALPHAscreen SOP 20170721. The settings on record: 10 µM.
The next assay relates to Trypanosoma cruzi. The assay can be described thus: Trypanosoma cruzi phosphomannomutase and mannose-1-phosphate guanylyltransferase assay. The settings on record: 10 µM. The assay is classed as functional.
Assay [4] has as its target T2, Arginase-2, mitochondrial (Homo sapiens) (UniProt P78540).
T2 sequence (whole entry): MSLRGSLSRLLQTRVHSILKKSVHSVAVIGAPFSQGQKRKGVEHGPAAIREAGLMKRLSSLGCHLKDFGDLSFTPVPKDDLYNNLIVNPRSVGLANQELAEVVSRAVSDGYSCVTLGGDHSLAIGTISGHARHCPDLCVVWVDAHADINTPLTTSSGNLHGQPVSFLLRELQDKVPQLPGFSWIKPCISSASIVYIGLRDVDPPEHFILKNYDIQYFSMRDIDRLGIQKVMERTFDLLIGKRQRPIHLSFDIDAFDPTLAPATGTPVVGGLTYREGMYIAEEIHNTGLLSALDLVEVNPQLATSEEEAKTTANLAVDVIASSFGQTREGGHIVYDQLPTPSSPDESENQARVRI
Briefly: in vitro enzyme assay to detect the production of urea directly proportional to the activity of Arginase II. Note: in the data most compounds retested in dose-response had high values. The format is functional.

Assay [5] has as its target T3, Proteasome subunit beta (Trypanosoma cruzi) (UniProt O96673).
T3 sequence (whole entry): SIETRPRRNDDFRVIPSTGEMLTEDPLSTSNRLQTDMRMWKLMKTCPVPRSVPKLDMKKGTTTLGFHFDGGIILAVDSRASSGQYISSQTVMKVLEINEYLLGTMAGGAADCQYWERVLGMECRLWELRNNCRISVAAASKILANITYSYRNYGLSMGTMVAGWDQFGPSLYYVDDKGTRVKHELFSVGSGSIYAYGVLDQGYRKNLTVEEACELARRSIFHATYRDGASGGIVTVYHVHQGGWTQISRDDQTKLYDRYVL
Briefly: Trypanosoma cruzi proteasome chymotrypsin-like activity (TcProtChymo) assay. Note: in the data most compounds retested in dose-response had high values. The assay is classed as functional. The settings on record: 9.37 µM.

For the next assay, the species on record is Homo sapiens. Briefly: To identify inhibition of the IFN signalling (Jak-Stat) pathway via expression of an eGFP reporter gene under the control of an IFN-stimulated response element (ISRE) containing MxA promoter. The format is functional. The settings on record: 30 µM. In general terms: A reporter such as luciferase makes a cellular process visible.

Assay [6] deals with T4, Tyrosyl-tRNA synthetase, putative (Trypanosoma cruzi (strain CL Brener)) (UniProt Q4DSP6).
T4 sequence (whole entry): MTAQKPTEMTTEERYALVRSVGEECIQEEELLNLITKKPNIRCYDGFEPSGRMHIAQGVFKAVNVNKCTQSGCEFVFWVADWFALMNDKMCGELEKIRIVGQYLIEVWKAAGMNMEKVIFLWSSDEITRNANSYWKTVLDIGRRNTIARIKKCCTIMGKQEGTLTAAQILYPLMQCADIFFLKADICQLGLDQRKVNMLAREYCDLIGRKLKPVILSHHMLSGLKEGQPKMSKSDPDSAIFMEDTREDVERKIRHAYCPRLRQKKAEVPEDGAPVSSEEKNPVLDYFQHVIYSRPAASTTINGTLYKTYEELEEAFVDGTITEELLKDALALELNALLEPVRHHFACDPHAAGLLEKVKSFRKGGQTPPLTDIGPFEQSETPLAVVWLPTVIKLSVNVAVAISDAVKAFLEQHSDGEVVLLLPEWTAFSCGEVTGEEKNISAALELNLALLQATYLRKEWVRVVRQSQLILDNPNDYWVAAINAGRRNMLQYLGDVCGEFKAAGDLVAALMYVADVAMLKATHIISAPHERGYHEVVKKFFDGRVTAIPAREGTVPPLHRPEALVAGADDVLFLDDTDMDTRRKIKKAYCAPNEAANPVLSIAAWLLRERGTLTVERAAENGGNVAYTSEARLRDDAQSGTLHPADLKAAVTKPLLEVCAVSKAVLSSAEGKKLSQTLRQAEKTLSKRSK
The assay can be described thus: Trypanosoma cruzi tyrosyl tRNA synthetase (TcYRS) _High Tyrosine SOP. Note: in the data most compounds retested in dose-response had high values. The format is functional. The settings on record: 30 µM.

Assay [7] concerns the target T4, Tyrosyl-tRNA synthetase, putative (Trypanosoma cruzi (strain CL Brener)). The assay can be described thus: Trypanosoma cruzi tyrosyl tRNA synthetase (TcYRS) SOP. The format is functional. The note with it: 30 µM.
Assay [8] concerns the target Chromo domain-containing protein 1 (Saccharomyces cerevisiae (strain ATCC 204508 / S288c) (Baker's yeast)) (UniProt P32657). The assay can be described thus: ScCHD-1 Enzyme Inhibition Assay. Note: in the data most compounds retested in dose-response had high values. The assay is classed as functional. The note with it: 30 µM.
The subject of the next assay is N/A. The assay can be described thus: Trypanosoma cruzi proteasome luciferase counter-screen. The note with it: 9.37 µM. The assay is classed as functional.
Assay [9] concerns the target AMP-activated protein kinase, AMPK (Homo sapiens) (UniProt P54646+O43741+P54619+Q9UGJ0+Q9Y478+Q13131+Q9UGI9). The assay can be described thus: AMP-dependent Kinase enzyme assay. An in vitro enzyme assay that detects ADP turnover that is directly proportional to AMPK activity. This uses naive AMPK that is activated during the assay with MK-8722. The format is functional. The note with it: 30 µM.

Chain of Chromo domain-containing protein 1 (Saccharomyces cerevisiae (strain ATCC 204508 / S288c) (Baker's yeast)) (P32657 whole entry, the tested form may be a part): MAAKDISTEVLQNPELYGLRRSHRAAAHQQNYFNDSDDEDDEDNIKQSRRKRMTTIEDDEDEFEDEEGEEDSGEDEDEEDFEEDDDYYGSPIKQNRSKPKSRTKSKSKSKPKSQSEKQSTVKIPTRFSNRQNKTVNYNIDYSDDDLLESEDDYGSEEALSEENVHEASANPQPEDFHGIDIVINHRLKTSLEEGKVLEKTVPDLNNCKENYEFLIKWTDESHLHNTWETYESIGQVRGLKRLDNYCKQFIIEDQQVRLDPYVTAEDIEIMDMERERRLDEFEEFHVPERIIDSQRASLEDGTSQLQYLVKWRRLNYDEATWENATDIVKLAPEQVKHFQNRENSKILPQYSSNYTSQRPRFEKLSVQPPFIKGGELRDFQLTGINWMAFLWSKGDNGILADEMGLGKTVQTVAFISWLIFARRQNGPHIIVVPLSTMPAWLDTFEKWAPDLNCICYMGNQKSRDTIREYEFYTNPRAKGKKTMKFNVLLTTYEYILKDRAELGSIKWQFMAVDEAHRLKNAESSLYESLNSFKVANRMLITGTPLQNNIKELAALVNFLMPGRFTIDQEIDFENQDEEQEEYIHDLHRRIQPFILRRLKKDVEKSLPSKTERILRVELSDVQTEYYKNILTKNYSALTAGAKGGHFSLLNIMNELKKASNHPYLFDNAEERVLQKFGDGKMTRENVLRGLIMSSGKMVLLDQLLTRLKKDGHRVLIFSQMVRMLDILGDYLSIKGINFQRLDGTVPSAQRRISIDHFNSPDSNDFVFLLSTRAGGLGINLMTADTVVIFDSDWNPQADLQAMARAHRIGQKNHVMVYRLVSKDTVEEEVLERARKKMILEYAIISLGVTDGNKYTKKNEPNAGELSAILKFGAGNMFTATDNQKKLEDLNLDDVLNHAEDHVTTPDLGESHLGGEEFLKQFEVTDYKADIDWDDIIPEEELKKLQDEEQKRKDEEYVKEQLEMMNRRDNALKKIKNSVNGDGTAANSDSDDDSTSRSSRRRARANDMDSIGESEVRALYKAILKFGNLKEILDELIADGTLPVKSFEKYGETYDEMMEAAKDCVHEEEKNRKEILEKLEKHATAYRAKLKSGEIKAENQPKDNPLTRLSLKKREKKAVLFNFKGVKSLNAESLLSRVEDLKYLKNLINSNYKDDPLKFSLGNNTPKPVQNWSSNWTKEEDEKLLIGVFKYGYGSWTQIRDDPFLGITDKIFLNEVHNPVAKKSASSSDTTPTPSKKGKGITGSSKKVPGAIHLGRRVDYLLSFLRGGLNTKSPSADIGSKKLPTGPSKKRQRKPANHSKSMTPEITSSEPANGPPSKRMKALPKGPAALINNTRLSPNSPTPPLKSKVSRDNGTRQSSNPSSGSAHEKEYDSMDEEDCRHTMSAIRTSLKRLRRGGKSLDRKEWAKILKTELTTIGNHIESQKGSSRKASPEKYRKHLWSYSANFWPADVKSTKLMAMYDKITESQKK
Chain of Sialic acid-binding Ig-like lectin 9 (Homo sapiens) (Q9Y336 whole entry): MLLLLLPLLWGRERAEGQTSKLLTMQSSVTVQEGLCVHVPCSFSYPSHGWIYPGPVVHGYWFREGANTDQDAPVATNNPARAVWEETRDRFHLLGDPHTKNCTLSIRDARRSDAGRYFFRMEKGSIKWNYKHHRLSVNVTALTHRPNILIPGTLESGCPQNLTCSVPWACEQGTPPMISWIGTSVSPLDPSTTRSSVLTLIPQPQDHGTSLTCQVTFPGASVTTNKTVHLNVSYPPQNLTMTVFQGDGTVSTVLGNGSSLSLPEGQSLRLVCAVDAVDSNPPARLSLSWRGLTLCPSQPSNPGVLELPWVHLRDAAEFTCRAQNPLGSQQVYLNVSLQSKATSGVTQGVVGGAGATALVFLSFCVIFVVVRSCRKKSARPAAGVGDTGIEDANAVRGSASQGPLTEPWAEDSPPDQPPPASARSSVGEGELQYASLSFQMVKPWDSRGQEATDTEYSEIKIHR

Consider `CCc1n[nH]c(C2CN(C(=O)c3nc(C)ncc3Cl)CCO2)n1` (stereo unspecified), for which the Percent Effect in assay [1] was -2.86%; in [2] it was 7.79%; in [3], 9.79%; in the assay with Trypanosoma cruzi, -2.24%; in [4] (33.3 µM), 1.43%; in assay [5], -0.351%. The Percent Effect came out at 2.84% in the assay listed under Homo sapiens, 2.94% in assay [6], 7.06% in assay [7] and 2.12% in assay [8].
With `CCc1nnc2n1CCN(Cc1csc(-c3ccc(C)o3)n1)C2`, the Percent Effect in assay [1] was -2.83%; in assay [2], 10.3%; in [3], -4.26%; in the assay on Trypanosoma cruzi, 7.42%; in [4] (33.3 µM), 1.23%; in [5] it was 36.4% and 37.5% and 36.1%. For the same compound, the Percent Effect in the assay on N/A is 6.53% and 0.633%; in the assay listed under Homo sapiens, 4.79%; in [6] it was 8.13%; in assay [7], 22.9%; in [8] it was -6.08%.
For the compound `COc1cccc(-c2noc(C3CCN(Cc4cccs4)C3)n2)c1` (stereo unspecified), the Percent Effect in [1] was 4.18%; in assay [2] it was 4%; in assay [3] it was -7.16%; in the assay on Trypanosoma cruzi it was -5.33%; in assay [4] (33.3 µM), 1.77%; in assay [5] it was 57.3% and 54.2% and 60.1%. The Percent Effect is 26.2% and 26.8% in the assay with N/A; 16% in the assay filed under Homo sapiens; -3.17% in [6]; 7.5% in assay [7]; -23.7% in [8].
As to `Cc1nn(C)cc1-c1cc(C(F)(F)F)c2c(C)nn(CC(=O)O)c2n1`, the Percent Effect was 0.552% in assay [1]; 14.7% in [2]; -7.53% in assay [3]; -2.56% in the assay with Trypanosoma cruzi; -0.885% in assay [4] (33.3 µM); 7.72% in assay [5]. In addition, the Percent Effect is 24.1% in the assay listed under Homo sapiens, -1.06% in assay [6], 0% in [7] and -17.3% in assay [8].
As to `Nc1nc(CCC(=O)N2CCOC(CC3CCCCC3)C2)cs1` (stereo unspecified), the Percent Effect is -7.43% in [1]; 0% in assay [2]; 6.25% in assay [3]; 11.3% with Trypanosoma cruzi; 3.78% in assay [4] (30 µM); -2.45% in assay [4] (33.3 µM). The Percent Effect in assay [5] worked out at 3.25%; in the assay filed under Homo sapiens, 10.9%; in assay [6], 9.04%; in assay [7], 19.5%; in [8], 5.38%.
Turning to `Fc1ccccc1CN1C[C@@H](OCc2ccncc2)[C@H]2OCCC[C@H]21`, the Percent Effect in assay [1] was -4.8%; in [2], 10.4%; in assay [9], 6.84%; in assay [3], 10.2%; in the assay on Trypanosoma cruzi, 4.62%; in assay [4] (33.3 µM) it was -13.8%. The Percent Effect in assay [5] is 5.49%; in the assay listed under Homo sapiens it was 6.56%; in assay [6] it was 7.53%; in assay [7], 16.1%; in [8], -1.04%.
In the case of `COc1cc(C(=O)N2CCCS2(=O)=O)cc(Cl)c1OC`, the Percent Effect in [1] is -4.13%; in [2], 24%; in assay [3], 3.41%; in the assay with Trypanosoma cruzi, -0.602%; in [4] (33.3 µM), -4.88%; in assay [5], 9.07%. Also, the Percent Effect in the assay listed under Homo sapiens was 7.8%; in assay [6], 4.74%; in [7] it was 15.4%; in assay [8], -12.8%.
Consider `Cc1nc(N)sc1C(=O)N1CCCC(c2nccn2CCCN(C)C)C1` (stereo unspecified), for which the Percent Effect is -5.86% in assay [1]; 10.8% in assay [2]; 10.2% in [3]; 7.47% with Trypanosoma cruzi; 9.19% in [4] (30 µM); -3.15% in assay [4] (33.3 µM). Further, the Percent Effect in assay [5] was 13.2%; in the assay filed under Homo sapiens it was 7.55%; in assay [6], 11.2%; in assay [7], 9.76%; in assay [8], 95.1%.
Regarding `Cc1ccc(N2CC[C@H]3O[C@@H](C(=O)NCc4ccco4)CC[C@H]32)nn1`, the Percent Effect in assay [1] was -3.84%; in assay [2], 11.7%; in [3] it was -7.1%; in the assay with Trypanosoma cruzi it was 0.487%; in assay [4] (33.3 µM), 4.05%; in [5], 34.9% and 42.6% and 44.7%. Besides, the Percent Effect in the assay on N/A is 17.7% and 15.6%; in the assay listed under Homo sapiens it was 2.02%; in [6] it was 12.1%; in assay [7], 12.8%; in assay [8], -1.01%.
Take `COc1ccccc1CC(=O)N1CC[C@@]2(CCCO2)[C@@H](OC)C1`: the Percent Effect is -3.82% in assay [1]; 4% in assay [2]; -4.43% in assay [3]; -3.35% with Trypanosoma cruzi; -9.29% in [4] (33.3 µM); 6.4% in assay [5]. Besides, the Percent Effect in the assay filed under Homo sapiens was 14.4%; in [6], -1.06%; in [7] it was 5%; in [8] it was -24.2%.
